In PubChem BioAssay (NCATS) one finds Potency data, which are given here for eleven compounds.

Inconclusive results are not listed. The source made the active and inactive calls. Calls follow the shape of the dose curve; as a rule, active = well fitted inhibition curve with a large enough effect; inconclusive = small, poorly fitted or top-dose-only effect; inactive = flat fitted curve, though single readings scatter.

Holding throughout (experiment): qHTS profiling for inhibitors of Plasmodium falciparum proliferation (AID 504749); also: nearly all actives have a fitted effect of over 60% in size
What all share (conditions): P. falciparum in erythrocytes, SYBR Green DNA, 72 h; series mostly up to 28.7 µM
In general terms: In qHTS, concentration-response curves come from the screen itself.

For one assay, the system named is CP185. The method in brief:
(§1)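 SYBR Green fluorescence (ex 485 nm, em 535 nm) reports parasite DNA after 72 h compound exposure of infected red cells at 0.3% parasitemia, 2.5% hematocrit; signal normalized to 0.29 uM artemisinin and vehicle wells.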

A further assay relates to CP191. The method in brief: as §1
For another assay, the system named is CP192. The method in brief: as §1
In another assay the test system is CP194. The essentials:
as §1

The next assay has as its system CP201. The method in brief: as §1
Another assay has as its system CP211. The method in brief:
as §1

The test system of the next assay is CP215. The method in brief: as §1
Another assay has as its system CP217. The essentials: as §1
A further assay relates to CP237. The method in brief:
as §1

The subject of another assay is CP238. The method in brief: as §1
A further assay relates to CP247. The method in brief:
as §1

The subject of the next assay is CP250. The essentials:
as §1

Another assay concerns CP252. The method in brief:
as §1

A further assay deals with CP256. The essentials: as §1
The subject of a further assay is CP260. The essentials: as §1
Another assay has as its system CP262. The essentials:
as §1

The test system of another assay is CP265. The method in brief: as §1
The subject of a further assay is CP266. The method in brief: as §1
For another assay, the system named is CP268. The essentials: as §1
Potency is read from the fitted curve at half-maximal effect.

Regarding `CC(NNC(=O)c1ccccc1)c1ccccc1` (centres undefined), the Potency result in the assay on CP185, in the assay on CP191, in the assay on CP192, in the assay on CP194, in the assay with CP201 and in the assay with CP211 was “inactive” in each case. Also, the Potency result in the assay on CP215, with CP217, in the assay on CP237, in the assay with CP238, in the assay on CP247 and in the assay on CP250 was “inactive” in each case. For the same compound, the Potency result in the assay on CP252, in the assay on CP256, with CP260, with CP262, in the assay with CP265 and with CP266 was “inactive” throughout. Moreover, the Potency entry in the assay with CP268 was “inactive”.

As to `Cc1ccccc1`, the Potency entry with CP185, with CP191, in the assay on CP192, in the assay on CP194, in the assay on CP201 and with CP211 was “inactive” throughout. The Potency entry in the assay with CP215, in the assay on CP217, in the assay with CP237, in the assay on CP238, in the assay on CP247 and in the assay on CP250 was “inactive” throughout. The Potency result in the assay with CP252, in the assay with CP256, in the assay on CP260, with CP262, with CP265 and in the assay with CP266 was “inactive” throughout. For the same compound, the Potency result in the assay on CP268 was “inactive”.

With `CCN(CC)Cc1cc(Nc2ccnc3cc(Cl)ccc23)ccc1O`, the Potency in the assay on CP185 was 0.0631 µM (active); in the assay on CP191, 0.0398 µM (active); in the assay on CP192, 0.161 µM (active); with CP194 it was 0.128 µM (active); with CP201, 0.0907 µM (active); with CP211, 0.0642 µM (active). Besides, the Potency was 0.128 µM (active) in the assay with CP215; 0.112 µM (active) with CP217; 0.0355 µM (active) in the assay with CP237; 0.0891 µM (active) in the assay on CP238; 0.1 µM (active) in the assay with CP247; 0.0178 µM (active) in the assay with CP250. The Potency is 0.1 µM (active) in the assay with CP252; 0.0891 µM (active) with CP256; 0.02 µM (active) with CP260; 0.0721 µM (active) in the assay on CP262; 0.02 µM (active) in the assay with CP265; 0.102 µM (active) in the assay with CP266. Moreover, the Potency with CP268 was 0.051 µM (active).

`C[C@]12CCC(=O)C=C1CC[C@@H]1[C@@H]2[C@@H](O)C[C@@]2(C)[C@H]1CC[C@]2(O)C(=O)COP(=O)(O)O`: the Potency result in the assay on CP185, in the assay on CP191, in the assay on CP192, in the assay with CP194, in the assay on CP201 and in the assay on CP211 was “inactive” in each case. Also, the Potency entry with CP215, with CP217, with CP237, in the assay with CP238, in the assay with CP250 and with CP252 was “inactive” throughout. Moreover, the Potency entry with CP256, in the assay on CP260, in the assay with CP262, in the assay on CP265, with CP266 and with CP268 was “inactive” each time.

In the case of `Nc1c(N=Nc2ccc(-c3ccc(N=Nc4cc(S(=O)(=O)O)c5ccccc5c4N)cc3)cc2)cc(S(=O)(=O)O)c2ccccc12`, the Potency entry with CP185, with CP191, in the assay on CP192, in the assay on CP194, with CP201 and with CP211 was “inactive” throughout. Further, the Potency entry with CP215, with CP217, in the assay on CP237, in the assay with CP238, with CP247 and in the assay with CP250 was “inactive” each time. The Potency entry in the assay with CP252, with CP256, in the assay on CP260, in the assay with CP262, with CP265 and in the assay with CP266 was “inactive” each time. Moreover, in the assay on CP268, the Potency entry is “inactive”.

On to `O=C(COc1ccc(Cl)cc1)OCCNC12CC3CC(CC(C3)C1)C2`, for which the Potency result with CP185, with CP191, in the assay on CP192, in the assay on CP194, in the assay with CP201 and in the assay on CP211 was “inactive” each time. The Potency entry with CP215, in the assay on CP217, in the assay with CP238, in the assay with CP247, with CP250 and in the assay on CP252 was “inactive” in each case. Further, the Potency result with CP256, in the assay with CP260, with CP262, with CP265, in the assay with CP266 and in the assay on CP268 was “inactive” in each case.

Regarding `CC1=C(/C=C/C(C)=C/C=C/C(C)=C/C=C/C=C(C)/C=C/C=C(C)/C=C/C2=C(C)C(=O)CCC2(C)C)C(C)(C)CCC1=O`, the Potency result in the assay on CP185, in the assay on CP191, with CP192, in the assay on CP194, with CP201 and with CP211 was “inactive” in each case. The Potency entry in the assay on CP215, in the assay on CP217, in the assay on CP237, with CP238, with CP247 and in the assay on CP250 was “inactive” throughout. For the same compound, the Potency entry in the assay on CP252, with CP260, in the assay with CP262, in the assay on CP265, in the assay on CP266 and in the assay on CP268 was “inactive” each time.

On to `O=CCCCC=O`, for which the Potency entry with CP185, in the assay on CP191, in the assay on CP192, in the assay with CP194, in the assay on CP201 and in the assay with CP211 was “inactive” throughout. Moreover, the Potency result in the assay on CP215, in the assay with CP217, with CP237, in the assay on CP238, with CP247 and in the assay with CP250 was “inactive” throughout. Moreover, the Potency result with CP252, with CP256, with CP262, in the assay on CP265, in the assay with CP266 and in the assay on CP268 was “inactive” each time.

Consider `CCCCCCCCCCCCCC[n+]1ccc(C)cc1`, for which the Potency was 5.01 µM (active) in the assay with CP185; 2.82 µM (active) in the assay with CP191; 4.78 µM (active) with CP192; 4.26 µM (active) in the assay on CP194; 4.78 µM (active) with CP201; 3.38 µM (active) with CP211. Further, the Potency was 4.26 µM (active) with CP215; 3.98 µM (active) in the assay with CP217; 3.55 µM (active) in the assay on CP237; 4.47 µM (active) in the assay with CP238; 3.98 µM (active) in the assay on CP247; 3.98 µM (active) in the assay with CP250. Also, the Potency is 4.47 µM (active) in the assay with CP252; 5.01 µM (active) in the assay with CP256; 2.51 µM (active) in the assay with CP260; 4.47 µM (active) with CP265; 4.26 µM (active) in the assay on CP266; 1.69 µM (active) in the assay with CP268. Further, the Potency entry in the assay on CP262 is “inactive”.

As for `NC(=O)c1ncn(C2OC(CO)C(O)C2O)n1` (centres undefined), the Potency entry in the assay on CP185, in the assay on CP191, with CP192, in the assay on CP194, in the assay with CP201 and in the assay on CP211 was “inactive” in each case. For the same compound, the Potency entry in the assay with CP215, in the assay with CP217, with CP237, in the assay on CP238, in the assay with CP247 and with CP250 was “inactive” each time. In addition, the Potency result with CP252, with CP256, in the assay on CP260, in the assay on CP262, in the assay on CP265 and with CP266 was “inactive” throughout. Moreover, in the assay on CP268, the Potency entry is “inactive”.

On to `CCCCC(=O)O[C@]1(C(=O)CO)[C@H](C)C[C@H]2[C@@H]3CCC4=CC(=O)C=C[C@]4(C)[C@@]3(F)[C@@H](O)C[C@@]21C`, for which the Potency entry in the assay with CP185, in the assay on CP191, in the assay on CP192, in the assay on CP194, in the assay on CP201 and in the assay on CP211 was “inactive” throughout. The Potency result with CP215, with CP217, with CP237, with CP238, with CP247 and in the assay with CP250 was “inactive” in each case. Besides, the Potency entry in the assay with CP252, with CP256, with CP262, in the assay with CP265, with CP266 and in the assay on CP268 was “inactive” each time.
